# Unmarked numbers belong to inactive results. Records with an inconclusive call do not appear. Where a call stands in place of a potency, no number is given. Activity calls are given as the source filed them. Unless noted, calls come from the whole dose curve; as a rule, active = well fitted curve in the direction sought with a large enough effect; inconclusive = small, poorly fitted or top-dose-only effect, or another doubt; inactive = no such curve, though single readings can be large; an effect the other way counts as inactive or inconclusive.
# How the values were obtained:
# [1] = system: MKL-2; experiment: qHTS assay to identify novel small-molecules to repurpose for Merkel cell carcinoma treatment (AID 1296009); conditions: MCC and control cell lines, CellTiter-Glo viability, 72 h; series mostly up to 46 µM; note: nearly all actives have a fitted effect of over 60% in size
# Procedure, shortened: (§1)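 Cell viability, measured as CellTiter-Glo luminescence, was normalized between DMSO and no-cell wells. The cells had been exposed to 8- or 11-point compound dilutions for 72 hr at 37 degree celsius.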
# [2] = system: UISO; experiment: as above; conditions: MCC and control cell lines, CellTiter-Glo viability, 72 h; series mostly up to 46 µM
# Procedure, shortened: as §1
# [3] = system: WaGa; experiment: as above; conditions: MCC and control cell lines, CellTiter-Glo viability, 72 h; series mostly up to 46 µM
# Procedure, shortened: as §1
# [4] = system: C33A; experiment: Primary qHTS to identify gynecologic anti-cancer compounds using libraries of approved drugs and bioactive compounds (AID 1345084); conditions: Gynecologic cancer cell panel viability, ATPlite luminescence, 48 h; series mostly up to 57.5 µM; note: nearly all actives have a fitted effect of over 55% in size
# Procedure, shortened: (§2)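 Cells, 1,000 per well, were allowed to settle for 16 h at 37 C before compound addition. Five concentrations were tested for 48 h, and viability was read by ATPlite luminescence after 15 min at room temperature.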
# [5] = system: CAOV3; experiment: as above; conditions: Gynecologic cancer cell panel viability, ATPlite luminescence, 48 h; series mostly up to 57.5 µM
# Procedure, shortened: as §2
# [6] = system: CASKI; experiment: as above; conditions: Gynecologic cancer cell panel viability, ATPlite luminescence, 48 h; series mostly up to 57.5 µM
# Procedure, shortened: as §2
# [7] = system: Es-2; experiment: as above; conditions: Gynecologic cancer cell panel viability, ATPlite luminescence, 48 h; series mostly up to 57.5 µM
# Procedure, shortened: as §2
# [8] = system: HeLa; experiment: as above; conditions: Gynecologic cancer cell panel viability, ATPlite luminescence, 48 h; series mostly up to 57.5 µM
# Procedure, shortened: as §2
# [9] = system: Hek293T; experiment: as above; conditions: Gynecologic cancer cell panel viability, ATPlite luminescence, 48 h, control line for the selectivity index; series mostly up to 57.5 µM
# Procedure, shortened: as §2
# [10] = system: JEG-3; experiment: as above; conditions: Gynecologic cancer cell panel viability, ATPlite luminescence, 48 h; series mostly up to 57.5 µM
# Procedure, shortened: as §2
# [11] = system: OV90; experiment: as above; conditions: Gynecologic cancer cell panel viability, ATPlite luminescence, 48 h; series mostly up to 57.5 µM
# Procedure, shortened: as §2
# [12] = system: PA-1; experiment: as above; conditions: Gynecologic cancer cell panel viability, ATPlite luminescence, 48 h; series mostly up to 57.5 µM
# Procedure, shortened: as §2
# [13] = system: SKOV3; experiment: as above; conditions: Gynecologic cancer cell panel viability, ATPlite luminescence, 48 h; series mostly up to 57.5 µM
# Procedure, shortened: as §2
# [14] = system: Tov-21-G; experiment: as above; conditions: Gynecologic cancer cell panel viability, ATPlite luminescence, 48 h; series mostly up to 57.5 µM
# Procedure, shortened: as §2
# [15] = system: Tov112D; experiment: as above; conditions: Gynecologic cancer cell panel viability, ATPlite luminescence, 48 h; series mostly up to 57.5 µM
# Procedure, shortened: as §2
# [16] = Drug repurposing screens with cells derived from glioblastoma tumor samples (AID 1345199); conditions: GBM patient neurospheres viability, ATP luminescence, 48 h; note: nearly all actives have a fitted effect of over 40% in size; note: potency is the fitted concentration of half-maximal effect
# Procedure, shortened: (§3)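 Primary testing used CD133+ neurospheres from four GBM patients, seven concentrations, 48 h exposure and ATP-based viability; confirmation added three slower-growing patient lines.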
# [17] = system: astro; experiment: as above; conditions: viability, ATP luminescence, 48 h; series mostly up to 45.9 µM
# Procedure, shortened: as §3
# [18] = molecular target: Nuclear receptor subfamily 1 group I member 2 (Rattus norvegicus) (UniProt Q9R1A7); experiment: qHTS assay for small molecule activators of the rat pregnane X receptor (rPXR) signaling pathway (AID 651751; call rule not given here); conditions: rPXR reporter cells, luciferase (One-Glo), 24 h
# [19] = qHTS assay for small molecule activators of the human pregnane X receptor (PXR) signaling pathway (AID 720659; call rule not given here)
# [20] = at 45.9 µM (top of the series), tumour line B
# [21] = at 45.9 µM (top of the series), tumour line D
# [22] = at 46 µM (top of the series), tumour line A
# [23] = at 46.1 µM (top of the series), tumour line C
# Nuclear receptor subfamily 1 group I member 2 (Rattus norvegicus), sequence (Q9R1A7 whole entry, looked up): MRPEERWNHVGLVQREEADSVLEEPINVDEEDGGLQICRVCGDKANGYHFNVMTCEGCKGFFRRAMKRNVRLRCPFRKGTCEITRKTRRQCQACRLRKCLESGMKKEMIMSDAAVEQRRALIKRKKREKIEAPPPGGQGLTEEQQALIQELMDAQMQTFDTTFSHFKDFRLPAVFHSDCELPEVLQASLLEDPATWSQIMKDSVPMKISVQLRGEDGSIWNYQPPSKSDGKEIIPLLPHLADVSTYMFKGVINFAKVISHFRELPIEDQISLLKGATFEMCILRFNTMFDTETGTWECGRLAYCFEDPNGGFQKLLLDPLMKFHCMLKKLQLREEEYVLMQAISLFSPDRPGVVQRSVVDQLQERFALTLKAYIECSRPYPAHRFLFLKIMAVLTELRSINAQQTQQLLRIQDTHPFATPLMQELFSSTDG
structure (smiles),measurement,setting,value
CC(C)(Oc1ccc(Cl)cc1)C(=O)O,Potency,[1],inactive
same,Potency,[2],inactive
same,Potency,[3],inactive
same,Potency,[4],inactive
same,Potency,[5],inactive
same,Potency,[6],inactive
same,Potency,[7],inactive
same,Potency,[8],inactive
same,Potency,[9],inactive
same,Potency,[10],inactive
same,Potency,[11],inactive
same,Potency,[12],inactive
same,Potency,[13],inactive
same,Potency,[14],inactive
same,Potency,[15],inactive
same,"activity, negative = cell killing",[16]; [20],-11.3%
same,"activity, negative = cell killing",[16]; [21],2.87%
same,"activity, negative = cell killing",[16]; [22],-14.8%
same,"activity, negative = cell killing",[16]; [23],-3.07%
same,Potency,[17],inactive
same,max response,[18],-4.53%
same,outcome,[19],inactive
COc1cc(/C=C/C(=O)O[C@H]2CC[C@]34C[C@]35CC[C@]3(C)[C@@H]([C@H](C)CCC=C(C)C)CC[C@@]3(C)[C@@H]5CC[C@H]4C2(C)C)ccc1O,Potency,[1],inactive
same,Potency,[2],inactive
same,Potency,[3],inactive
same,Potency,[4],inactive
same,Potency,[5],inactive
same,Potency,[6],inactive
same,Potency,[7],inactive
same,Potency,[8],inactive
same,Potency,[9],inactive
same,Potency,[10],inactive
same,Potency,[11],inactive
same,Potency,[12],inactive
same,Potency,[13],inactive
same,Potency,[14],inactive
same,Potency,[15],inactive
same,"activity, negative = cell killing",[16]; [20],-21.5%
same,"activity, negative = cell killing",[16]; [21],-21.3%
same,"activity, negative = cell killing",[16]; [22],-29.3%
same,"activity, negative = cell killing",[16]; [23],-22.4%
same,Potency,[17],17.8 µM (active)
CC1(C)O[C@@H]2C[C@H]3[C@@H]4C[C@H](F)C5=CC(=O)C=C[C@]5(C)[C@H]4[C@@H](O)C[C@]3(C)[C@]2(C(=O)CO)O1,Potency,[1],inactive
same,Potency,[2],inactive
same,Potency,[3],inactive
same,Potency,[4],inactive
same,Potency,[5],inactive
same,Potency,[6],inactive
same,Potency,[7],inactive
same,Potency,[8],inactive
same,Potency,[9],inactive
same,Potency,[10],inactive
same,Potency,[11],inactive
same,Potency,[12],inactive
same,Potency,[13],inactive
same,Potency,[14],inactive
same,Potency,[15],inactive
same,"activity, negative = cell killing","[16]; at 20 µM (top of the series), tumour line C",3.76%
same,"activity, negative = cell killing","[16]; at 21.2 µM (top of the series), tumour line B",2.57%
same,"activity, negative = cell killing","[16]; at 21.2 µM (top of the series), tumour line D",-8.48%
same,"activity, negative = cell killing","[16]; at 21.3 µM (top of the series), tumour line A",19%
same,Potency,[17],inactive
Cc1ccc(Nc2c(F)cccc2Cl)c(CC(=O)O)c1,Potency,[1],inactive
same,Potency,[2],inactive
same,Potency,[3],inactive
same,Potency,[4],inactive
same,Potency,[5],inactive
same,Potency,[6],inactive
same,Potency,[7],inactive
same,Potency,[8],inactive
same,Potency,[9],inactive
same,Potency,[10],inactive
same,Potency,[11],inactive
same,Potency,[12],inactive
same,Potency,[13],inactive
same,Potency,[14],inactive
same,Potency,[15],inactive
same,"activity, negative = cell killing",[16]; [20],-6.28%
same,"activity, negative = cell killing",[16]; [21],-3.08%
same,"activity, negative = cell killing",[16]; [22],-32.8%
same,"activity, negative = cell killing",[16]; [23],-3.92%
same,Potency,[17],inactive
NC(CS)C(=O)O (stereo not given),Potency,[1],inactive
same,Potency,[2],inactive
same,Potency,[3],inactive
same,Potency,[4],inactive
same,Potency,[5],inactive
same,Potency,[6],inactive
same,Potency,[7],inactive
same,Potency,[8],inactive
same,Potency,[9],inactive
same,Potency,[10],inactive
same,Potency,[11],inactive
same,Potency,[12],inactive
same,Potency,[13],inactive
same,Potency,[14],inactive
same,Potency,[15],inactive
same,"activity, negative = cell killing",[16]; [20],-9.5%
same,"activity, negative = cell killing",[16]; [21],-0.348%
same,"activity, negative = cell killing",[16]; [22],-20.7%
same,"activity, negative = cell killing",[16]; [23],-17%
O=C(Nc1ccc(Cl)c(Cl)c1)C1CC1,Potency,[1],inactive
same,Potency,[2],inactive
same,Potency,[3],inactive
same,Potency,[4],inactive
same,Potency,[5],inactive
same,Potency,[6],inactive
same,Potency,[7],inactive
same,Potency,[8],inactive
same,Potency,[9],inactive
same,Potency,[10],inactive
same,Potency,[11],inactive
same,Potency,[12],inactive
same,Potency,[13],inactive
same,Potency,[14],inactive
same,Potency,[15],inactive
same,"activity, negative = cell killing",[16]; [20],-26.9%
same,Potency,[16]; tumour line A,28.2 µM (active)
same,Potency,[16]; tumour line C,23.1 µM (active)
same,Potency,[16]; tumour line D,20 µM (active)
